From PubChem
Sampled rows, rich in hits. Any-hit rate of the full collection: about 2.2%.
KLF5 inhibitor – inhibitors of KLF5 expression | DLD-1 KLF5 promoter-luciferase reporter, luminescence | inhibition, % at 5 µM | hit rate 0.23% among 290,000 | AID 1700;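 active means inhibition above a per-plate limit of that plate's mean compound inhibition plus 3 SD, cut at about 60% in these data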;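 further: 0% = DMSO wells and 100% = LY294002 at 200 µM; higher means less KLF5 promoter-driven luciferase light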
IEC-6 tox – counter-screen for KLF5 inhibitors: cytotoxicity in IEC-6 cells; IEC-6 cytotoxicity, luminescence viability; inhibition, % at 5 µM; hit rate 0.78% among 290,000; in the data active means inhibition above about 22%;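 further: 0% = plate median of test compound wells and 100% = cytotoxic reference compound wells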
BaF3 tox – parental Ba/F3 viability inhibition as JAK2V617F counter-screen; CellTiter-Glo ATP luminescence; inhibition, % at 5.6 µM; hit rate 1.1% among 220,000; AID 1486;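 active means inhibition above a per-campaign cutoff, the mean inhibition of all tested compounds plus 3 SD, cut at about 27% in these data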;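 further: 0% = DMSO wells and 100% = JAK Inhibitor I control wells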
Ba/F3 V617F tox – loss of viability in JAK2V617F-driven Ba/F3 cells | inhibition, % at 5.6 µM | hit rate 1.1% among 220,000 | Ba/F3 EpoR-JAK2V617F viability, ATP luminescence | AID 1446;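 active means inhibition above the campaign mean plus 3 SD over all tested compounds, cut at about 24% in these data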;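 further: cytokine-independent growth of Ba/F3 cells driven by EpoR plus mutant JAK2; 0% = DMSO-treated cells and 100% = JAK inhibitor I control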
aSyn 5UTR inh – 5' untranslated region of α-synuclein, MLPCN primary screen. alpha-synuclein 5'UTR reporter, inhibitor activity. inhibition, % (tested at 7.5 µM). hit rate 0.82% among 300,000. AID 1813; in the data active means inhibition above about 60%;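 further: H4 neuroglioblastoma cells stably carrying SNCA 5'UTR luciferase fusion; 0% = DMSO wells and 100% = positive control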
APP 5UTR inh – APP translation inhibition; SH-SY5Y APP 5'UTR-luciferase reporter, luminescence; hit rate 0.82% among 190,000; inhibition, % at 2 µM;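 active means inhibition above a set limit, derived from the sample mean plus 3 SD, cut at about 45% in these data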
BaF3 tox 2 – reduces parental Ba/F3 viability, JAK2V617F counter-screen; shares compounds with Ba/F3 V617F tox; CellTiter-Glo luminescence; cells kept alive by added IL-3; inhibition, % at 5.6 µM; hit rate 31% among 580; AID 1520;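 active means cell growth inhibition above the hit limit set in the earlier mutant JAK2 cell screen, cut at about 27% in these data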;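 further: plate controls were DMSO-treated cells for no effect and JAK Inhibitor I control wells for full effect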
JAK2V617F confrm – confirmation: loss of viability in JAK2V617F-dependent Ba/F3 cells; hit rate 66% among 580; Ba/F3 EpoR-JAK2V617F viability, CellTiter-Glo luminescence; inhibition, % at 5.6 µM; shares compounds with Ba/F3 V617F tox; AID 1521;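 active means mean inhibition above the hit cutoff derived in the earlier primary screen, cut at about 25% in these data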;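 further: 0% = DMSO-treated cells and 100% = JAK inhibitor I control wells; higher means lower luminescence from reduced cell ATP and viability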
* marks the source's active call; other numbers are inactive results; · = no result shown.

SMILES	KLF5 inhibitor	IEC-6 tox	BaF3 tox	Ba/F3 V617F tox	aSyn 5UTR inh	APP 5UTR inh	others
COc1ccc2cc(C(=O)N/N=C/c3sc4ccccc4c3O)ccc2c1	-4.7	-4.1	3.5	1.4	-1.7	4.8
Oc1ccc(CN2CCC(Cc3ccccc3)CC2)c2cccnc12	14.6	-11.8	0.2	82.7*	105.0*	58.3*	BaF3 tox 2=84.5*;JAK2V617F confrm=98.0*
O=C(CCl)NC(=O)NC12CC3CC(CC(C3)C1)C2	4.0	-3.5	-11.0	43.1*	-26.1	-5.6	BaF3 tox 2=6.7;JAK2V617F confrm=93.1*
O=c1oc2ccc(Cl)cc2nc1/C=C(\O)c1ccco1	0.9	-1.0	15.4	34.1*	-6.2	·	BaF3 tox 2=8.6;JAK2V617F confrm=72.1*
O=S(=O)(c1cnc(Cl)c(Cl)c1)N1CCc2ccccc21	-11.8	-2.3	-2.9	25.3*	-29.7	·	BaF3 tox 2=-6.3;JAK2V617F confrm=58.7*
CCOc1ccc(NC(=O)CCCN2C(=O)C(c3ccccc3)Oc3cccnc32)cc1 (stereo unspecified)	-22.6	-3.0	·	·	28.5	·
Cc1ccc(C)c(C(=O)Cn2ncc(Cl)c(Cl)c2=O)c1	-12.1	6.7	1.9	12.5	13.3	38.3
CSc1ccccc1NC(=O)C(=O)c1c[nH]c2ccccc12	-78.5	8.1	5.9	4.8	-146.0	-34.1
Cc1cc(N)c2cc(NC(=O)/C=C/c3ccccc3Cl)ccc2n1	7.2	0.6	7.5	-1.9	106.8*	·
O=C(CSc1ccc(-c2ccccc2)nn1)Nc1ccc2c(c1)OCCO2	-28.8	8.2	8.0	46.4*	-148.2	-15.7	BaF3 tox 2=-3.8;JAK2V617F confrm=-13.6
COc1ccc([N+](=O)[O-])c(S(=O)(=O)c2ccccc2)n1	26.3	15.1	-5.6	92.6*	-48.6	·	BaF3 tox 2=33.9*;JAK2V617F confrm=84.9*
CC(CCc1ccccc1)NC(=O)CC(C)c1ccccc1 (stereo unspecified)	-8.1	5.1	·	·	18.8	·
Cc1ccc(C)c(-n2c(=O)c(C#N)cc3c(=O)n4ccccc4nc32)c1	-9.2	-1.6	21.3	60.5*	5.4	-2.7	BaF3 tox 2=-2.0;JAK2V617F confrm=-4.6
CCCOC1CCCN(C(=O)c2cc(COc3ccc(F)c(F)c3)on2)C1 (stereo unspecified)	-109.9	-2.5	·	·	-118.0	·
Cc1ccc(OCC(O)CN2CCOCC2)c(C)c1 (stereo unspecified)	-20.1	-2.0	·	·	-13.1	·
COc1cc(OC)cc(C(=O)NC(=S)NNC(=O)c2cnccn2)c1	-11.5	-7.3	3.8	-3.0	73.2*	8.8
Cn1cc(C(=O)c2ccc(Cl)cc2)cc1-c1nc2ccccc2n1C	-11.4	1.5	47.4*	-2.3	11.1	·
C/C(=N\NC(=O)c1c(Br)c(C)nn1C)c1cccc(NC(=O)C2CCC2)c1	-40.8	4.0	4.7	2.8	-36.9	-7.6
Cc1cc(NC(=O)CCC(=O)N(Cc2ccco2)C2(C(=O)NC3CCCC3)CCCCC2)no1	-7.6	-2.3	·	·	4.8	·
COc1cc(N2C(=O)C=CC2=O)c(OC)cc1Cl	-2.9	15.8	2.5	32.5*	7.3	·	BaF3 tox 2=-1.9;JAK2V617F confrm=22.7
CC(C)COc1ccc(-c2nnc(-c3ccco3)o2)cc1	-163.0	-7.8	2.3	-2.9	86.1*	-187.2
O=C(NC1CCN(Cc2ccccc2)CC1)c1cccc(S(=O)(=O)Nc2ccc(Br)cc2)c1	·	·	·	·	3.7	·
COc1ccc(C2C(C#N)=C(N)Oc3cc(N)ccc32)cc1 (stereo unspecified)	-11.3	0.1	·	·	8.5	·
Nc1nc(N)c2nc(-c3ccccc3)c(N)nc2n1	-15.0	2.2	11.3	30.2*	34.7	-7.6	BaF3 tox 2=19.5;JAK2V617F confrm=73.0*
O=C1CCCN1CCCN=c1c([N+](=O)[O-])nn(-c2ccc(Cl)cc2)n1O	-17.8	17.8	24.7	32.0*	42.8	5.6	BaF3 tox 2=8.1;JAK2V617F confrm=38.1*
SMILES	KLF5 inhibitor	IEC-6 tox	BaF3 tox	Ba/F3 V617F tox	aSyn 5UTR inh	APP 5UTR inh	others
CN(C)c1ccc(-c2nnc(-c3cccs3)o2)cc1	-98.0	1.1	5.1	-1.3	81.9*	-163.3
Cc1cc(CNC(=O)COc2ccc(F)cc2Cl)cc(C)c1O	-9.2	-5.4	7.1	0.4	5.5	-8.0
O=C(C1CCN(S(=O)(=O)c2ccc(Br)s2)CC1)N1CCCCC1	13.7	7.4	·	·	3.6	·
CC(C)CCNC(=O)NC(=O)COc1ncnc2sccc12	-4.1	-5.8	96.0*	-4.9	21.6	4.6
CN1/C(=C/C(=S)NC(=O)C2(C)CC2(Cl)Cl)C(C)(C)c2ccccc21 (stereo unspecified)	-20.2	-8.6	57.8*	20.3	0.7	-34.6
Cc1ccc2nc(NC(=O)c3ccc(-c4nc5ccccc5s4)s3)sc2c1	13.7	-8.0	4.3	0.1	·	1.0
COc1ccccc1CNc1ncc(-c2ccc(F)cc2)n1C	-11.1	3.6	·	·	-16.6	·
O=C(CCCC(=O)Nc1ccc(Br)cc1)N/N=C/c1ccccc1	-34.5	0.8	·	·	-12.5	·
COc1cc(Cl)c(C)cc1NC(=S)NN	9.5	2.4	2.6	0.1	-2.8	14.1
O=C(N/N=C/c1cc([N+](=O)[O-])ccc1O)c1ccc(COc2ccc3c(c2)CCC3)o1	26.0	6.9	·	·	86.5*	·
O=C1N/C(=C/c2ccc(N3CCOCC3)o2)C(=O)N1c1ccccc1	-11.6	-6.3	-1.0	2.2	·	54.0*
Cc1ccc(OCc2cc(C(=O)N3CCc4[nH]cnc4C3c3ccccn3)no2)cc1C (stereo unspecified)	-24.7	-8.9	·	·	11.9	·
Cc1cccnc1Nc1nc(-c2ccc(O)c(O)c2)cs1	-176.3	14.3	24.7	80.5*	-231.6	-39.3	BaF3 tox 2=24.5;JAK2V617F confrm=92.6*
Cn1cnc([N+](=O)[O-])c1NC(C)(C)C	-33.7	-0.6	8.7	2.4	31.3	-0.9
Cn1c(=O)c(-c2cc(Br)ccc2N)nc2ccccc21	-13.4	8.6	46.0*	40.1*	-64.1	-66.3
Cc1nc2c(=O)n(C)c(=O)n(C)c2nc1Cl	-27.3	18.7	8.6	38.8*	-5.6	45.5*	BaF3 tox 2=17.0;JAK2V617F confrm=61.6*
COc1ccc(C(C(=O)NC2CCCCC2)N(Cc2ccco2)C(=O)c2ccccn2)c(OC)c1 (stereo unspecified)	-21.1	-3.0	·	·	-7.3	·
Cc1ccc(-c2cc(N)nc(-c3ccccc3)c2)cc1	-62.1	-1.4	·	·	-86.9	·
COc1cc(NC(=O)CCCNC(=O)Cn2cnc3sc(C)c(C)c3c2=O)cc(OC)c1OC	-16.1	0.3	·	·	-5.6	·
COc1ccc(CC(O)COS(N)(=O)=O)cc1 (stereo unspecified)	-22.1	-3.0	·	·	6.1	·
Nc1cc(Cl)ccc1N1CCCCCC1	-1.6	-2.0	56.3*	41.6*	4.4	-9.9
Nc1nnc(Sc2ccc(Cl)cc2[N+](=O)[O-])s1	-7.5	0.8	0.9	64.7*	1.1	14.9	BaF3 tox 2=-4.5;JAK2V617F confrm=-10.9
CC(C)(C)/C(O)=C/c1nc2cc(Cl)ccc2oc1=O	-37.1	-1.4	5.1	36.9*	-5.0	·	BaF3 tox 2=8.4;JAK2V617F confrm=78.3*
COc1ccc(NC(=O)CSc2nc3ccccc3n2-c2ccccc2)c([N+](=O)[O-])c1	-10.6	1.2	5.4	1.6	24.5	9.5
COc1cc(C(=O)OCC(C)=O)ccc1OCc1c(C)noc1C	28.2	14.0	24.1	38.9*	-11.6	13.8	BaF3 tox 2=15.4;JAK2V617F confrm=25.6*
CN1/C(=C/C=N/n2cnnc2)C(C)(C)c2ccccc21	-16.1	9.1	3.5	0.4	11.0	5.4
C=CCOC(=O)C1=C(C)NC(SCC)=C(C#N)C1c1ccc(Cl)cc1 (stereo unspecified)	6.3	14.2	-5.9	41.3*	67.0*	-10.2	BaF3 tox 2=8.5;JAK2V617F confrm=29.3*
